According to the supplement of paper PMC6555819:

Experiments:
Test in all cases: PBM binding z-score (relative to random genomic background probes); higher = stronger binding; sequences stand for … in GC…GCGATTGACAGCGTAGAATGAAGG
[1] = tested on: PPARg:RXRa DBDmut IVT, anti-RXR (DBD mutation: RXRa K156A/R161A, NR concentration 270 nM, RXRa partner concentration 90 nM)
In short: (§1)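 Binding z-scores were set against random background probes. The data came from custom Agilent 4×180K protein-binding microarrays carrying double-stranded probes with 34-nt variable regions, incubated 1 h with ligand-free nuclear receptor dimers. Partner-specific antibodies detected binding, and scanned fluorescence was regression-normalized.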

[2] = tested on: PPARg:RXRa IVT, anti-PPARg (NR concentration 270 nM, RXRa partner concentration 90 nM)
In short: as §1

[3] = tested on: PPARg DBDmut:RXRa IVT, anti-PPARg (DBD mutation: PPARg1 K132A/R137A, NR concentration 270 nM, RXRa partner concentration 90 nM)
In short: as §1

[4] = tested on: PPARg DBDmut IVT, anti-PPARg (DBD mutation: PPARg1 K132A/R137A, NR concentration 270 nM)
In short: as §1

[5] = tested on: PPARg homodimer (NR concentration 180 nM)
In short: as §1

[6] = tested on: PXR:RXRa (NR concentration 270 nM, RXRa partner concentration 90 nM)
In short: as §1

[7] = tested on: PXR homodimer (NR concentration 270 nM)
In short: as §1

[8] = tested on: RARa:RXR (NR concentration 270 nM, RXRa partner concentration 90 nM)
In short: as §1

[9] = tested on: RARa homodimer (NR concentration 270 nM)
In short: as §1

[10] = tested on: RARb:RXRa (NR concentration 270 nM, RXRa partner concentration 90 nM)
In short: as §1

Row | Sequence | PBM binding z-score [1] | PBM binding z-score [2] | PBM binding z-score [3] | PBM binding z-score [4] | PBM binding z-score [5] | PBM binding z-score [6] | PBM binding z-score [7] | PBM binding z-score [8] | PBM binding z-score [9] | PBM binding z-score [10]
1 | GCTAGCAGGCCATTTGGGTCACACAATGACGGGC | 2 | 2.63 | -0.238 | -0.979 | 0.139 | 0.906 | 0.00293 | 1.05 | -0.205 | 1.61
2 | CCGACTGGGGCAAAGGTGACCATACTCAGTACGA | 5.54 | 5.24 | 0.207 | -0.959 | 1.34 | 0.701 | -0.655 | 1.65 | -0.317 | 1.62
3 | CATACAGGGTCAGGTAGGCCAGAGTAGGGACGGC | 0.321 | 2.48 | 0.416 | 0.457 | 1.75 | 2.23 | 0.241 | 3.46 | 0.612 | 3.73
4 | CGTCCAAGGTCAATGCTAGGTCAGGGAAAGCATT | 2.8 | 4.06 | -0.00201 | -0.912 | 3.8 | 4.55 | 0.675 | 5.55 | 0.824 | 5.31
5 | CCTAACGGGTCACTGACAGGTTATAGCATTTGGA | 2.22 | 2.71 | -0.265 | -0.262 | 2.61 | 3.02 | 0.336 | 4.05 | 1.31 | 3.48
6 | ACTAGCACGCCAAGGGTCACTCAAGATTAGTCCG | 0.189 | 1.26 | -0.247 | -0.0799 | 2.55 | 3.56 | 0.0958 | 4.5 | 1.53 | 3.58
7 | ACTATTAGTTGACTAAGGGCAACCGATACGACGC | 0.0727 | 0.783 | 0.688 | 0.819 | 0.638 | 0.652 | 0.92 | 0.766 | 0.98 | 1.53
8 | CAAACTAGGTCAAAGGTAAAAGTCGAGCCAACCA | 8.99 | 9.08 | 2.75 | 1.05 | 2.75 | 3.48 | -0.123 | 5.33 | 0.696 | 4.21
9 | CGTCAAAGTTCAACTAAGGTAACGTACAGCACGC | 0.621 | 2.54 | 0.979 | 0.528 | 3.88 | 5.9 | 4.77 | 4.72 | 2.23 | 5.42
10 | TCTCGGAGAACACGAAGGTCAGAGCTTTCCAGAG | 1.08 | 0.106 | -2.09 | -1.27 | 0.419 | 1.29 | -0.535 | 1.67 | -0.665 | 2.49
11 | GATACTGGGTCAAGGCCAGAGTACGCGTATTGAT | 6.7 | 7.44 | 0.217 | 1.07 | 1.49 | 1.23 | -0.00412 | 1.72 | 0.506 | 3.48
12 | TCTAGCAGGCCAGAGGGTCACGCAAGAGGTACGG | 0.77 | 1.31 | -0.82 | -1.03 | 0.618 | 2.62 | -0.51 | 3.55 | -0.463 | 2.84
13 | ACTATTAGTTGACTTAGGGCAACCGCTACGACGC | -0.144 | 0.703 | 0.862 | 0.674 | 0.236 | 0.0683 | -0.0423 | 0.605 | 0.391 | 0.745
14 | ATCTCTAGGTAACGATAGTTCAGTGAATGCAAAT | 3.41 | 3.08 | 1.42 | 1.62 | 0.431 | 0.926 | 0.85 | 0.162 | 0.352 | 0.902
15 | TTACCAAGATGAAAGGTCGTTGATGCACGCCTTG | 0.675 | 1.47 | 0.794 | 0.0757 | 1.13 | 2.08 | 0.245 | 2.24 | 0.444 | 1.55
16 | ATCTCTAGCTAAAGTTCAGTGAAAGATCGATAGA | -0.514 | 0.413 | 0.743 | 0.86 | 1.51 | 1.8 | 1.85 | 1.04 | 1.01 | 2.68
17 | GATGCTAGGTCAACTGATGGTCAGCTAAAGCTCG | 3.82 | 3.75 | -0.0408 | -0.329 | 1.48 | 1.45 | -0.415 | 2.58 | -0.157 | 4.11
18 | CGTCCAAGGTCGAGGTCAGTGAAAGAGACTCGAA | 1.1 | 2.35 | -1.04 | -1.22 | 1.43 | 3.59 | 0.491 | 3.61 | -0.0434 | 4.39
19 | AGTCAAAGTTCACTACGTAACGTAAGATTCAGCT | 0.373 | 1.98 | 1.52 | 1.04 | 1.69 | 3.72 | 2.5 | 2.71 | 1.15 | 4.47
20 | TCTAGTTGGTCAAAGATCACACACTCGAAATGCG | 2.51 | 2.84 | 1.33 | 1.22 | 1.93 | 1.07 | 0.547 | 1.77 | 0.928 | 1.3
21 | CGTCAAAGTCCAACTAAGGTAACGTAAAGCACGC | 0.179 | 0.394 | 0.436 | -0.503 | 0.498 | 0.234 | 0.179 | 1.23 | 0.41 | 1.9
22 | CGTACAAGGTCAAGGTCAGTGAAAGAGACTCGAA | 4.64 | 5.48 | 1.83 | 0.837 | 4.4 | 5.27 | 1.65 | 5.96 | 2.4 | 5.65
23 | TCATAGAGGTAAATGCTAGGTGAAAGTCCGATCT | 2.05 | 1.32 | -0.394 | -0.601 | 0.164 | 0.0496 | -0.193 | 0.932 | -0.0762 | 0.439
24 | CCGACTGGGGCAAGGTTACGATAACGCACAGCCA | 3.36 | 3.57 | -0.0114 | -0.572 | 0.143 | 0.367 | -0.626 | 0.767 | -0.286 | 1.66
25 | ATCGAAAGGTCGAGATGAGTATAGAGAAAGGGAA | -0.278 | 1.33 | 1.47 | 1.2 | 1.05 | 2.02 | 0.117 | 2.52 | 0.436 | 3.66
